Screening results deposited in PubChem BioAssay by several laboratories.
Mtb BioA inh: BioA (M. tuberculosis) enzyme inhibition; AID 602481; inhibition, % at 9.99 µM; 360,000 compounds, 0.096% hits; purified M. tuberculosis BioA enzyme, plate reader; in the data active means inhibition above about 40%; inconclusive means no clear call, values can overlap the other calls
FBA Mtb inh: inhibitors of M. tuberculosis fructose-bisphosphate aldolase; purified M. tuberculosis FBA, fluorescence read-out; inhibition, % at 1 µM; 360,000 compounds, 2.3% hits; AID 588726; in the data active means inhibition above about 27%
Target sequence (P9WQA3 whole entry, looked up): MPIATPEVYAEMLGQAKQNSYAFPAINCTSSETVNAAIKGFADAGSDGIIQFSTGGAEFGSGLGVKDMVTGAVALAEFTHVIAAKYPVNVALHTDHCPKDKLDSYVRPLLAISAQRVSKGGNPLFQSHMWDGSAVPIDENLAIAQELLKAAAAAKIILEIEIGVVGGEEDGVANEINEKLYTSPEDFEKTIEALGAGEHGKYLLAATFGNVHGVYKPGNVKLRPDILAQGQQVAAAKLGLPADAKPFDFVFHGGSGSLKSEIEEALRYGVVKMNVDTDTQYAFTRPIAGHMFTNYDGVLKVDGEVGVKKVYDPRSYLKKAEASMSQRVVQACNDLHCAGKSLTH
Mtb hypoxia rep: reduces hypoxia-regulated biosensor signal in M. tuberculosis; fluorescence inhibition, % (concentration not given with the values); M. tuberculosis hypoxia-regulated fluorescent reporter, fluorescence; 300,000 compounds, 0.1% hits; in the data active means fluorescence inhibition mostly above about 23%, no sharp cut-off; inactive means mostly below about 17%
GDH-TPI counter: GDH-TPI coupled enzyme inhibition counter-screen; GDH-TPI coupled enzyme counterscreen, NADH absorbance; inhibition, % at 4.8 µM; 360,000 compounds, 1.2% hits; AID 588335; in the data active means inhibition above about 30%
FadD28 binding: blocks FadD28 binding to the bisubstrate probe | fluorescence polarization | inhibition, % at 12.5 µM | 360,000 compounds, 0.22% hits; in the data active means inhibition above about 8.5%, passing the limit was not always enough; inconclusive means no clear call, values can overlap the other calls
A number is an active result; i = inactive; ? = inconclusive; nt = no result given; + = active, no number. Only some compounds are listed: those with a hit (about 2.9% of all), similar ones and a draw of the others.

SMILES	Mtb BioA inh	FBA Mtb inh	Mtb hypoxia rep	GDH-TPI counter	FadD28 binding
CCN(CC)c1ccc(/C=N/N2CCOCC2)cc1	i	i	nt	43	i
NC(=O)CCCn1c(C(=O)c2ccc(Cl)cc2)c2ccc([N+](=O)[O-])cc2[n+]1[O-]	i	i	40	i	i
Cc1occc1C(=O)N/N=C/c1ccc(N(C)C)cc1	i	i	nt	80.7	i
CC1CCN(C(=O)C2CCN(c3ncnc4c3nc3n4CCCCC3)CC2)CC1	i	i	28.4	i	i
C/C(=N\NC(=O)c1cccc(S(=O)(=O)N2CCOCC2)c1)c1cc2ccccc2o1	i	i	nt	52	i
COc1ccc(-c2nnn(CC(=O)c3c[nH]c4ccccc34)n2)cc1OC	i	i	i	i	15
COc1cc(/C=N/NC(=O)c2cc(-c3ccc4c(c3)OCO4)n[nH]2)ccc1O	nt	i	nt	39	i
CCc1ccc(NC(=O)CSc2nc(=O)n(CCCN3CCOCC3)c3c2CCCC3)cc1	i	i	i	i	i
CC(=O)Nc1ccc(-c2nc3ccc(NC(C)=O)cc3o2)cc1	i	+	i	i	i
CC(C)C(=O)Nc1ccc2c(c1)C(=O)N(C)[C@@H]1CC[C@@H](CC(=O)Nc3ccccc3)O[C@H]1CO2	i	nt	nt	nt	nt
CC(=O)COc1ccc2c(C)c(-c3ccccc3)c(=O)oc2c1	nt	i	i	i	i
Cc1ccc(S(=O)(=O)N(C)C[C@@H]2Oc3ccc(NC(=O)Nc4ccccc4)cc3C(=O)N([C@H](C)CO)C[C@H]2C)cc1	i	nt	nt	nt	nt
CCCNC(=O)C[C@H]1CC[C@H]2[C@@H](COc3ccc(NC(=O)Nc4cccc(C)c4)cc3C(=O)N2C)O1	i	nt	nt	nt	nt
Cc1noc(NS(=O)(=O)c2ccc(NC(=O)c3cnc4n(c3=O)CCS4)cc2)c1C	nt	i	i	34	i
CCCCCCCCC1=NCCc2c1[nH]c1ccccc21	i	i	i	i	i
CCN(CC)c1ccc(N=Cc2c(O)[nH]c(=O)[nH]c2=O)cc1	i	i	i	35	i
CCOc1ccccc1N=Cc1c(O)n(C)c(=O)n(C)c1=O	i	i	i	i	i
Cc1noc(C)c1S(=O)(=O)Nc1ccc2c(c1)C(=O)N([C@H](C)CO)C[C@H](C)[C@H](CN(C)C(=O)c1ccccc1)OCCCC[C@@H](C)O2	i	nt	nt	nt	nt
CCOc1ccc(N/N=C(/C#N)C(N)=O)cc1	i	i	nt	33	i
CCCCCc1cc(O)c2c(C)cc(=O)oc2c1	i	i	i	i	i
COc1ccc(S(=O)(=O)N(C)C[C@H]2Oc3c(NC(=O)C4CC4)cccc3C(=O)N([C@H](C)CO)C[C@H]2C)cc1	i	nt	nt	nt	nt
COC(=O)C1CCN(C(=O)c2ccc3nccnc3c2)CC1	i	i	i	i	i
Nc1c(C(=O)NCC2CCCO2)c2nc3ccccc3nc2n1N=Cc1ccncc1 (stereo not given)	nt	nt	i	nt	nt
CCN1CCN(CCCNC(=O)c2cc3c(s2)-c2ccccc2OC3)CC1	i	nt	i	i	i
CCOC(=O)CNC(=O)c1ccc(C)cc1	i	i	nt	i	i
SMILES	Mtb BioA inh	FBA Mtb inh	Mtb hypoxia rep	GDH-TPI counter	FadD28 binding
CC(C)NC(=O)N(C)C[C@@H]1Oc2ccc(NS(C)(=O)=O)cc2C(=O)N([C@H](C)CO)C[C@H]1C	i	nt	nt	nt	nt
CCC(=O)N(C)C[C@H]1Oc2cc(C3=CCCC3)ccc2S(=O)(=O)N([C@@H](C)CO)C[C@@H]1C	i	nt	nt	nt	nt
CC(C)(C)C(=O)Nc1ccc(C(=O)NN=Cc2ccccc2OC(=O)c2ccc(Cl)cc2Cl)cc1	nt	nt	i	nt	nt
CCOc1ccc(NC2OC(C)C(O)C(O)C2O)c([N+](=O)[O-])c1 (stereo not given)	i	112	i	i	i
COc1cc(/C=N/NC(=O)c2ccccc2NS(=O)(=O)c2cccs2)ccc1O	nt	i	nt	36	i
Nc1nnc(CC(=O)NN=Cc2ccccc2OCc2ccccc2F)s1	nt	nt	i	nt	nt
COc1ccc(NC(=O)N(C)C[C@H]2Oc3ccc(NC(=O)Cn4cnnn4)cc3CC(=O)N([C@@H](C)CO)C[C@H]2C)cc1	i	nt	nt	nt	nt
O=c1c2ccccc2nnn1CSc1ccc2c(c1)OCCO2	i	152	i	i	i
Cc1csc2ncc(C(=O)N3CCc4ccccc43)c(=O)n12	i	i	i	52	i
COc1ccc(-c2nc(C#N)c(NCC3CCCO3)o2)cc1OC (stereo not given)	i	180.2	i	i	i
CC(=O)Nc1ccc(/C=N/NC(=O)c2cc3cc(C)ccc3nc2C)cc1	i	i	nt	37.5	i
NC(=S)N/N=C/C=C/c1ccccc1	nt	i	nt	38	i
CC(=O)Nc1ccc(S(=O)(=O)Nc2nc3nc(-c4ccccc4)cc(-c4ccccc4)n3n2)cc1	i	i	i	i	i
N#Cc1ccc2c(c1)nc1ccccn12	nt	+	i	i	i
CCn1c(C)csc1=NC(=O)c1ccccc1	i	i	nt	34	i
CC(=O)c1ccc(-c2cccs2)s1	i	+	i	i	i
CCOc1ccc(NC(=O)c2ccc3[nH]c(=O)c(=O)[nH]c3c2)cc1	i	i	i	32	i
O=C(Nc1cccc(Cl)c1)N[C@@H]1CC[C@H](CCNC(=O)C2CC2)O[C@@H]1CO	i	nt	nt	nt	nt
Cc1ccnc(NC(c2ccccc2)c2ccc3cccnc3c2O)c1 (stereo not given)	i	i	i	i	nt
O=C1OCCN1C(=O)[C@H]1[C@H](c2ccc(Cl)cc2)C(c2ccc(F)cc2)=NN1c1ccc(Br)cc1	i	55	i	31	i
COc1ccc(/C=N/NC2=NS(=O)(=O)c3ccccc32)cc1OC(C)=O	i	i	nt	32	nt
C[C@@H]1CN([C@@H](C)CO)C(=O)c2cc(-c3ccc(F)cc3)cnc2O[C@H]1CN(C)C(=O)c1ccccc1F	i	nt	nt	nt	nt
Cc1[nH]n(-c2ccc([N+](=O)[O-])cc2)c(=O)c1C=NCCc1c(C)[nH]c2ccccc12	i	i	i	31	i
c1coc(-c2ccnc3nc(-n4cccc4)nn23)c1	nt	i	i	i	i
CCNC(=O)C[C@@H]1CC[C@H]2[C@@H](COc3ccc(NC(=O)Nc4cccc(C)c4)cc3C(=O)N2C)O1	i	nt	nt	nt	nt
SMILES	Mtb BioA inh	FBA Mtb inh	Mtb hypoxia rep	GDH-TPI counter	FadD28 binding
COc1ccc(/C=N/NC(=O)c2cccc(NC(=O)c3ccccc3Cl)c2)c(OC)c1	nt	i	nt	31	i
CC(=O)Nc1c(C#N)c(-c2ccccc2)c(C#N)c(=O)n1-c1ccc(C)cc1	i	i	nt	33	i
Nc1ccc2oc(-c3cccc(Br)c3)nc2c1	i	i	i	i	i
O=Cc1ccc(-c2ccc(C(=O)O)cc2)o1	i	i	i	42.0	i
C[C@@H]1CN([C@@H](C)CO)S(=O)(=O)c2ccc(C#Cc3cccnc3)cc2O[C@H]1CN(C)C	i	nt	nt	nt	nt
O=C(N/N=C/c1ccco1)c1cccc(NC(=O)c2ccccc2Cl)c1	i	i	nt	32	i
O=C(Oc1ccc2c(=O)c(Oc3ccc4ccccc4c3)coc2c1)c1cncc(Br)c1	i	30	nt	i	i
N#C[C@@H]1[C@H](c2ccc(C3=CCCC3)cc2)[C@@H](CO)N1C(=O)Cc1ccncc1	i	nt	nt	nt	nt
FC(F)(F)C(F)(F)C(F)(F)c1nc2nc(Cl)c(Cl)nc2[nH]1	i	i	nt	34.2	i
COc1cccc(CCN2C(=O)C(=O)N(C(CNCc3ccccc3)Cc3ccccc3F)CC2C(C)(C)C)c1 (stereo not given)	nt	nt	i	nt	nt
